# SW480 rerep: A quantitative high throughput screen for small molecules that induce DNA re-replication in SW480 colon adenocarcinoma cells; actives 1.8% (n = 340,000); SW480 DNA re-replication, Hoechst DNA content imaging, 48 h; Potency, µM (top dose mostly 46.1 µM), inactives show top-dose re-replication activation, usual class: activators; note: % of control where 0% means no effect; nearly all actives have a fitted effect of over 55% in size
#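 Readout is total intensity of Hoechst-stained nuclei, excited at 405 nm and collected at 500-530 nm. Compound treatment lasted 48 hr at 37 C in 5% CO2 before staining.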
# ELG1 genotoxic: qHTS screen for small molecules that induce genotoxicity in human embryonic kidney (HEK293T) cells expressing luciferase-tagged ELG1 | HEK293T ELG1-luciferase reporter, luminescence, 16 h | Potency, µM (top dose mostly 46 µM), for the others: at the top dose activity change, positive = activation, most hits filed as activators | actives 1.3% (n = 330,000); note: % of control where 0% means no effect; nearly all actives have a fitted effect of over 60% in size
#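 Step 1: seed 2,000 HEK293T ELG1-luciferase cells per well. Step 2: add compound or DMSO, incubate 16 hr at 37 °C. Step 3: ONE-Glo, 30 min at room temperature, read luminescence.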
# MCF10A rerep: A quantitative high throughput screen for small molecules that induce DNA re-replication in MCF 10a normal breast cells; MCF 10A DNA re-replication, Hoechst nuclear intensity, 48 h; Potency, µM (highest dose often 46.1 µM), for inactives: at the highest dose activity, positive = re-replication, most hits filed as activators; actives 2.9% (n = 350,000); note: % of control where 0% means no effect; nearly all actives have a fitted effect of over 50% in size
# ELG1 DNA repair: qHTS screen for small molecules that inhibit ELG1-dependent DNA repair in human embryonic kidney (HEK293T) cells expressing luciferase-tagged ELG1 | HEK293T ELG1-luciferase reporter, luminescence, 16 h; DNA damage induced by 5-fluorouridine | Potency, µM (series often up to 46.1 µM), for inactives: top-dose activity change, negative = inhibition, hits mostly inhibitors | actives 2.3% (n = 330,000) | AID 504467, 2011; note: % is set by controls: 0 for no effect and ±100 for the full control effect; nearly all actives have a fitted effect of over 55% in size
#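 In this reporter screen, reduction of luminescence relative to DMSO vehicle indicated activity. Compounds and 5-fluorouridine were added together to 2,000 cells per well, incubated for 16 hr at 37 °C, then developed with ONE-Glo.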
# AT treatment: qHTS Assay for Identifying a Potential Treatment of Ataxia-Telangiectasia; F2112 A-T fibroblasts, KAP-1 phosphorylation AlphaLISA; neocarzinostatin DNA damage 30 min before lysis; Potency, µM (highest dose often 57.5 µM), for inactives: at the highest dose activation, hits mostly activators; actives 0.19% (n = 320,000); AID 485349, 2010; note: % of control where 0% means no effect; nearly all actives have a fitted effect of over 45% in size
#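 ATM-like activity read as KAP-1 phosphorylation via AlphaLISA donor/acceptor antibody pairs after lysis and 6 hr at 25C. Cells were ATM-null patient fibroblasts (F2112, hTERT), dosed 60 min, then exposed to the DSB inducer NCS for 30 min.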
# p53 reactivator: qHTS assay for re-activators of p53 using a Luc reporter. H1299 p53-A138V BP100-luciferase reporter, luminescence, 24 h. Potency, µM (doses to about 92.2 µM), for inactives: at the highest dose activity change, positive = activation, actives largely listed as activators. actives 0.063% (n = 320,000). AID 504706, 2011; note: % of control where 0% means no effect; nearly all actives have a fitted effect of over 45% in size
#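 H1299 (p53-null), stable ts p53-A138V + BP100-Luc; 1000 cells/well, Opti-MEM/10% FBS; cpd 4 pt, 1:5; 24 h, 37 deg C, 5% CO2; detection reagent 10 min RT; luminescence.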
# * marks the source's active call; other numbers are inactive results; ? = inconclusive; / = no result given; [ ] = another dose, or the depositor's remark. Only some compounds are listed: those with a hit (about 7.1% of all), similar ones and a draw of the others. Calls come from the whole dose curve; as a rule, active = well fitted curve in the direction sought with a large enough effect; inconclusive = small, poorly fitted or top-dose-only effect, or another doubt; inactive = no such curve, though single readings can be large; an effect the other way counts as inactive or inconclusive. Potency is the fitted concentration of half-maximal effect.
SMILES,SW480 rerep,ELG1 genotoxic,MCF10A rerep,ELG1 DNA repair,AT treatment,p53 reactivator
CC(C)c1ccc2[nH]c(O)c(N=NC(=O)c3cccc(S(=O)(=O)N4CCCCC4)c3)c2c1,-1.6%,-12.6%,-0.3%,10.3µM*,-11.2%,-0.3%
CC(=O)N1CCN(c2ccc(NC(=S)NC(=O)c3ccc(C)c([N+](=O)[O-])c3)cc2)CC1,-28.7%,-5.7%,-4.2%,20.6µM*,-6.9%,-2.4%
COc1ccc2c(c1)NC(=O)CC(c1ccccc1)=N2,?,16.4µM*,?,?,/,6.5%
COC(=O)c1c(NC(=O)CS(=O)(=O)c2ccccc2)sc(C)c1C,-48.9%,-10.0%,-0.1%,?,-1.6%,1.5%
O=C(COc1c(Br)cc(Br)c2cccnc12)N1CCCCC1,-9.3%,0.1%,2.5%,-2.1%,1.9%,-3.0%
O=C(/C=C/Nc1ccc(F)c(Cl)c1)c1ccco1,0.8%,4.11µM*,-1.2%,?,6.3%,?
O=[N+]([O-])c1ccc(OCC2CC(c3ccccc3)=NO2)cc1 (stereo not given),16.4µM*,4.8%,?,0.0%,-7.7%,4.4%
CC(=O)Oc1ccc2c3c(c(=O)oc2c1C)CCCC3,-63.4%,-5.8%,20.6µM*,2.5%,-8.7%,3.0%
CS(=O)(=O)Nc1cccc(C2=NN(C(=O)CCCC(=O)O)C(c3cccs3)C2)c1 (stereo not given),-2.8%,-2.1%,0.2%,-2.5%,29.5%,-0.1%
c1ccc(-c2noc(-c3ccncc3)n2)nc1,1.8%,20.6µM*,-18.4%,0.0%,1.6%,18.4%
COc1cccc(CN(C(=O)COc2ccc(Cl)cc2)C2CCS(=O)(=O)C2)c1 (stereo not given),?,-0.1%,-0.1%,0.5%,-1.7%,-2.0%
COc1ccccc1NC(=O)N(Cc1ccco1)Cc1cc2cc(C)cc(C)c2[nH]c1=O,?,-3.8%,?,18.4µM*,-3.6%,-6.4%
Cc1ccc(CNC(=O)c2cc3c(=O)n4ccccc4nc3n(CC3CCCO3)c2=N)cc1 (stereo not given),?,1.2%,2.06µM*,-10.4%,2.7%,?
CC(C(=O)O)c1ccc2c(c1)Cc1cccnc1O2 (stereo not given),-2.5%,/,-1.6%,/,/,/
COc1cc(/C=N/NC(=O)C(=O)/C=C2\NC3(CCCC3)Cc3ccccc32)ccc1O,-2.5%,-6.2%,9.7%,23.1µM*,-5.4%,-4.3%
COc1cccc(N2CCN(c3nc(-c4ccccc4C)cc(=O)[nH]3)CC2)c1,?,?,?,?,3.5%,-52.0%
COCCn1cnc2c1c(=O)n(CC(=O)NCC(F)(F)F)c(=O)n2Cc1ccccc1,-9.3%,0.1%,5.1%,-1.3%,-0.2%,2.0%
Cc1ccc2nc(C)c(CN3CCN(c4ccc([N+](=O)[O-])cc4Cl)CC3)n2c1,/,-19.2%,/,2.31µM*,0.0%,4.6%
Nn1cnc2scc(-c3ccco3)c2c1=O,-8.1%,1.6%,17.0%,-7.1%,2.5%,3.4%
CCOC(=O)C1=C(C)NC(=S)NC1c1ccc(-c2ccc(Cl)cc2)o1 (stereo not given),18.7%,-5.2%,?,?,3.4%,-6.0%
CCCn1c(-c2cccs2)nc2nc3ccccc3nc21,3.5%,-11.6%,580.0%[0.0737 µM],?,4.3%,1.0%
CN(C)C(=O)CCc1ccc2c3c([nH]c2c1)[C@]1(CCC2CCCC2)[C@@H](C(=O)N2CCOCC2)C[C@H](CC(=O)NCC24CC5CC(CC(C5)C2)C4)C(=O)N1CC3,13.8%,-7.2%,0.1%,?,-43.6%,-4.1%
CSCC[C@H](NC(=O)N1CCn2c1nc1ccccc12)C(=O)NC1CC1,-14.6%,3.1%,4.8%,5.5%,3.7%,4.8%
COc1ccc(OCC(=O)N2CCN(c3nnc(-c4ccccc4)c4ccccc34)CC2)cc1,6.6%,-8.9%,8.0%,16.4µM*,0.0%,-29.6%
